Assay results: PubChem BioAssay AID652065 (The Scripps Research Institute Molecular Screening Center, 2013)
Several values for one entry are separate records, joined by “and”; a condition that tells them apart may be missing. Equal values may be shown once. Among all 4,300 compounds or so, about 3,000 (70%) were called active.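 Rule for the calls: active = inhibition above a per-plate cutoff, the mean inhibition of sample wells plus 3 SD (cut at about 35% in these data); inactive = the rest.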 The set was probably picked from earlier hits. A selection follows. Some compounds were tested as several samples or in several runs, with calls that do not always agree.

Experiment: small molecules binding CAG repeat RNA – biochemical, fluorescence, confirmation (AID 652065);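 note: loss of TO-PRO-1 fluorescence as compound displaces dye from 1x1 AA loop RNA; 0% = DMSO only wells and 100% = 100 µM mitoxantrone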
Settings: r(CAG) RNA repeat, TO-PRO-1 dye displacement fluorescence; at 3 µM; stronger effect = higher value

inhibition, inactive:
O=C1c2cccc3cccc(c23)C(=O)N1CCCCCc1n[nH]c(=S)o1 26.9%
Cc1ccc(NC(=O)CSc2sc3c(O)cc(=O)[nH]c3c2C#N)cc1C 27.9%
CN1CCN(S(=O)(=O)c2cccc(C(=O)Nc3sccc3C#N)c2)CC1 24.8%
O=C(Nc1ccccc1)Nc1nc2ccccc2s1 13.2%
O=c1oc(-c2ccccc2NS(=O)(=O)c2ccc(Cl)cc2)nc2ccccc12 17.2%
Cc1ccccc1OCC(=O)Nc1nnc(S(=O)(=O)N2CCCC2)s1 33.1%
C=CCSc1nsc(NC(=O)Nc2cccc(C(C)=O)c2)n1 34.4%
CC(=O)N(c1ccc2oc(=O)sc2c1)S(=O)(=O)c1ccc(C)cc1 5.58%
Cc1ccc(S(=O)(=O)NCCC(c2ccccc2)c2ccccc2)cc1C(=O)O 28%
Cc1cc(C)cc(Oc2c(C(F)(F)F)oc3cc(OCC(=O)O)ccc3c2=O)c1 27.1%
CCn1cc(C(=O)NCC2COc3ccccc3O2)c2cc(OC)c(OC)cc2c1=O (configuration not stated) 3.06%

inhibition, active:
Cc1cc(C)c2nc(-c3cccnc3)cc(C(=O)Nc3ccc(S(=O)(=O)Nc4onc(C)c4C)cc3)c2c1 83.2%
COC(=O)c1sccc1NC(=O)CSc1ccccc1NS(=O)(=O)c1cc(Cl)ccc1Cl 73%
Cc1cc(C(=O)N/N=C/c2ccc(O)c([N+](=O)[O-])c2)c(C)n1-c1ccc(F)cc1 42.6%
O=C(O)c1cccc(NC(=O)c2cc(-c3cccc(Cl)c3)nc3ccccc23)c1 46.1%
O=C(O)c1ccccc1/C=N/Nc1ccc(S(=O)(=O)Nc2ccc(Cl)cc2)cc1[N+](=O)[O-] 63.4%
Cc1cc(/C=N/Nc2ccc([N+](=O)[O-])cn2)c(C)n1-c1cccc(C(=O)O)c1 35%
O=[N+]([O-])c1cc(Cl)cc(/C=N/NC(=S)Nc2cc(S(=O)(=O)N3CCOCC3)ccc2Cl)c1O 95.4%
Cc1cc(OC(C)C(=O)Nc2ccc(S(=O)(=O)Nc3onc(C)c3C)cc2)cc(C)c1Cl (configuration not stated) 62.4%
Cc1c(CCC(=O)N[C@@H](CC(C)C)C(=O)O)c(=O)oc2c(C)c3oc4c(c3cc12)CCCC4 48.4%
Cc1ccc(S(=O)(=O)N2[C@@H](c3ccccc3F)C(C(=O)O)=CC[C@H]2c2ccc(Cl)cc2)cc1 64.8%
CC[C@@H](C)[C@H](NC(=O)CCc1c(C)c2cc3c4c(oc3c(C)c2oc1=O)CCCC4)C(=O)O 52.4%
Cc1oc2c(F)c(F)c(F)c(F)c2c1S(=O)(=O)Nc1cccc(C(F)(F)F)c1 44.5%
Cc1cc(C)cc(OCC(=O)Nc2cc(NC(=O)COc3cc(C)cc(C)c3)cc(C(=O)O)c2)c1 78.6%
COc1ccc(C(=O)/C=C/c2ccc(-c3ccccc3)cc2)cc1CSCC(=O)O 85.1%
CO/N=C(\C(=O)N[C@@H]1C(=O)N2C(C(=O)O)=C(COC(C)=O)CS[C@H]12)c1csc(N)n1 (stereo in doubt) 48.1%

inhibition, 29.9% (inactive) and 46.4% (active):
CCN1C(=O)/C(=C2/Sc3ccccc3N2CCCS(=O)(=O)O)SC1=S
